Mtb FBA inh = Mtb FBA enzyme inhibitors, primary screen, biochemical, fluorescence, strain H37Rv. Fructose-bisphosphate aldolase (Mycobacterium tuberculosis (strain ATCC 25618 / H37Rv)), …. purified M. tuberculosis FBA, fluorescence read-out. inhibition, % at 1 µM. actives 2.3% (n = 360,000);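 also: 0% = vehicle and 100% = reference inhibitor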
Target sequence (P9WQA3 whole entry, looked up): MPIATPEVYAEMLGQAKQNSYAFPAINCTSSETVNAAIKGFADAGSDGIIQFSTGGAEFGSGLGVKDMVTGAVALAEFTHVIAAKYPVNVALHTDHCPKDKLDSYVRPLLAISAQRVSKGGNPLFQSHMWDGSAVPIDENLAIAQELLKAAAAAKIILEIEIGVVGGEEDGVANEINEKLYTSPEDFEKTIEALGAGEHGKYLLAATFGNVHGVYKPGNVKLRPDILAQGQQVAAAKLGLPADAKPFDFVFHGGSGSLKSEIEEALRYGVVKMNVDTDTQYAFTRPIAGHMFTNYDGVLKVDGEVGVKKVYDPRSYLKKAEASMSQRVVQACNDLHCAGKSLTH
BH1578 lux ind = inducers of Vibrio cholerae quorum light production without autoinducers, primary screen, BH1578 luxS cqsA deficient, single point; V. cholerae BH1578 lux reporter, luminescence, 6 h; activation, % at 18.7 µM; actives 0.16% (n = 350,000); in the data active = activation mostly above about 9.7%, no sharp cut-off
GDH-TPI counter-1 = GDH-TPI coupling enzyme inhibitors, primary screen, artefact control for M. tuberculosis FBA inhibitor project, biochemical, absorbance, full deck; inhibition, % at 4.8 µM; actives 1.2% (n = 360,000); GDH-TPI coupled enzyme counterscreen, NADH absorbance; in the data active = inhibition above about 30%;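 also: 0% = DMSO wells and 100% = wells lacking the enzyme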
BioA inh = M. tuberculosis BioA enzyme inhibitors, primary screen, biochemical, plate reader, single point, HTS; 7,8-diaminopelargonic acid synthase BioA (Mycobacterium tuberculosis); purified M. tuberculosis BioA enzyme; inhibition, % at 9.99 µM; actives 0.096% (n = 360,000); in the data active = inhibition above about 40%
Mtb FBA inh conf = M. tuberculosis aldolase blockers, biochemical, fluorescence, strain H37Rv, confirmation; purified M. tuberculosis FBA, fluorescence read-out; shares compounds with Mtb FBA inh; actives 78% (n = 5,600); inhibition, % at 1 µM;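 also: 0% = vehicle wells and 100% = reference inhibitor wells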
GDH-TPI counter-2 = GDH-TPI coupling enzyme inhibitors, artefact control for M. tuberculosis FBA inhibitor project, biochemical, fluorescence, high throughput; shares compounds with Mtb FBA inh; GDH-TPI coupled enzyme counterscreen; inhibition, % at 1 µM; actives 81% (n = 5,600); AID 652141, 2013; in the data active = inhibition above about 10%
An asterisk follows results filed as active; i = inactive; . = no result shown; + = active, no number. Most compounds without a hit are left out; they make up all but 3% or so of the library. Rule as the data show it, unless noted: active = inhibition above about 27%; inactive = the rest.

SMILES	Mtb FBA inh	BH1578 lux ind	GDH-TPI counter-1	BioA inh	Mtb FBA inh conf	GDH-TPI counter-2
C[C@@H]1CCCCO[C@@H](CN(C)Cc2ccc(C(=O)O)cc2)[C@@H](C)CN([C@H](C)CO)C(=O)c2cc(NC(=O)Nc3ccccc3)ccc2O1	.	.	.	-0.7	.	.
Cc1ccc(C2=C(O)c3ccccc3C(=O)C2=O)cc1	-1.4	-0.3	-0.8	-0.1	.	.
CC(C)NC(=O)c1cc2nc(-c3ccco3)cc(C(F)(F)F)n2n1	18.8	i	29.2	-1.1	.	.
O=c1cc(C(F)(F)F)[nH]c2ccc(C(F)(F)F)cc12	35.2*	-0.5	4.9	.	65.1*	49.9*
COC(=O)c1ccc(N2CCCCC2)c(N)c1	2.0	2.4	-2.5	22.4	.	.
N#Cc1nc(-c2ccc(F)cc2)oc1NCCN1CCOCC1	46.4*	-0.2	16.0	0.6	81.0*	61.8*
C[C@H](CO)N1C[C@H](C)[C@@H](CN(C)Cc2ccc(-c3ccccc3)cc2)Oc2ccc(NC(=O)NC3CCCCC3)cc2C1=O	.	.	.	0.9	.	.
O=C(CNc1cccc2ccccc12)c1ccc([N+](=O)[O-])cc1	27.9*	i	0.8	.	55.8*	36.1*
CC(=O)C(C)Oc1ccc2c3c(c(=O)oc2c1C)CCCC3 (stereo unspecified)	60.9*	-0.3	15.9	18.6	87.6*	69.8*
O=c1[nH]c2cc3c(cc2cc1CN(Cc1cccnc1)C(=S)NCc1ccco1)OCO3	9.6	i	0.3	.	.	.
C[C@@H]1CN([C@H](C)CO)C(=O)Cc2cc(NC(=O)Cn3cnnn3)ccc2O[C@@H]1CN(C)Cc1ccncc1	.	.	.	3.5	.	.
CC(C)(C)c1cc(NC(=O)COC(=O)c2nccnc2N)n(-c2ccccc2)n1	86.7*	-1.0	8.2	0.0	46.7*	36.2*
C/C=C/c1ccc([C@@H]2[C@@H](CO)N(C(=O)CC)[C@@H]2CNC(=O)CC2CC2)cc1	.	.	.	-5.9	.	.
C[C@H](CO)N1C[C@H](C)[C@H](CN(C)S(=O)(=O)c2cn(C)cn2)Oc2ccc(NC(=O)Cn3cnnn3)cc2CC1=O	.	.	.	-1.9	.	.
N#CC1(C#N)C(c2ccccc2)OC23CCCCC2C1(C#N)C(=N)O3 (stereo unspecified)	75.2*	-0.2	0.0	-7.2	58.0*	64.0*
Cc1ccc(N2N=C(c3ccc(F)cc3)CC2c2ccco2)cc1 (stereo unspecified)	62.1*	-0.5	9.9	.	111.8*	96.3*
C[C@H]1CCCCO[C@@H](CN(C)C(=O)CCC(F)(F)F)[C@@H](C)CN([C@@H](C)CO)C(=O)c2cc(NS(C)(=O)=O)ccc2O1	.	.	.	-2.9	.	.
Cc1ccn2c(C(=O)N/N=C/c3ccc(Cl)cc3)c(C)nc2c1	2.0	i	9.6	.	.	.
CCn1nnnc1SCC(=O)N1CCOCC1	89.3*	7.1	1.9	-0.8	+	+
COc1ccc(OCC(O)CN2CCOCC2)cc1 (stereo unspecified)	-3.0	-0.2	-1.9	-0.3	.	.
CCOC(=O)c1cnc2ccc(C)cn2c1=O	64.8*	0.6	9.1	-0.6	18.0	6.3
CCOc1ccc2oc(C(=O)OCC(=O)NCC3CCCO3)c(C)c2c1 (stereo unspecified)	39.4*	i	4.5	-1.1	16.5	13.0*
O=C(C[C@@H]1CC[C@H](NC(=O)C2CC2)[C@H](CO)O1)NCCCN1CCOCC1	.	.	.	0.5	.	.
COc1ccc(-c2c(C)oc3c(CN4CCOCC4)c(O)ccc3c2=O)cc1	103.8*	-0.3	10.1	14.3	59.9*	50.7*
c1coc(-c2ccnc(-n3cccc3)n2)c1	31.2*	-0.6	1.9	-0.6	147.4*	128.9*
SMILES	Mtb FBA inh	BH1578 lux ind	GDH-TPI counter-1	BioA inh	Mtb FBA inh conf	GDH-TPI counter-2
Cc1c(O)ccc2c(CC(=O)N[C@@H](Cc3c[nH]c4ccccc34)C(=O)O)cc(=O)oc12	37.8*	i	8.6	2.2	89.4*	61.7*
O=C(Nc1cccc(F)c1)N1C[C@@H]2[C@H](c3ccccc31)[C@H](CO)N2C(=O)Cc1ccccc1	.	.	.	-4.2	.	.
Cc1ccc(S(=O)(=O)Nc2cccc3c2O[C@@H](CN(C)Cc2ccc(C(F)(F)F)cc2)[C@H](C)CN([C@H](C)CO)C3=O)cc1	.	.	.	-0.3	.	.
COc1ccccc1CCN=C(N)NS(=O)(=O)c1ccccc1F	50.9*	1.4	2.7	0.1	+	174.8*
CCC(C)Sc1ccc(-c2nc3cnccn3c2NC2CCCCC2)cc1 (stereo unspecified)	29.1*	-0.4	12.1	-2.1	67.2*	57.4*
COc1cccc(-c2cc(N3CCN(C(=O)c4ccoc4)CC3)n3nc(-c4cccc(Cl)c4)cc3n2)c1	1.7	-0.1	9.3	-3.4	.	.
CCOC(=O)N1CCC(NC(=O)CSCc2nc(-c3ccc(C)cc3)oc2C)CC1	51.5*	i	-1.7	-1.2	21.5	20.0*
C[C@@H]1CCCCO[C@H](CN(C)C(=O)Nc2ccc(F)cc2)[C@H](C)CN([C@H](C)CO)C(=O)c2cc(NC(=O)c3ccccc3)ccc2O1	.	.	.	-1.2	.	.
Nc1ccc2c(c1)[nH]c(=O)c1ccccc12	69.1*	-0.8	5.0	.	2.6	3.3
N#Cc1nn(-c2ccccc2)nc1N1CCCCC1	38.3*	-0.3	11.7	3.7	129.4*	106.0*
Cc1cc(=O)oc2cc(NC(=O)c3c(Cl)cnn3C)ccc12	8.5	i	25.9	0.0	.	.
CC1CCc2c(sc(NC(=O)CSc3ncn[nH]3)c2C#N)C1 (stereo unspecified)	-1.8	i	4.8	1.1	.	.
COc1ccc(S(=O)(=O)Nc2ccc3c(c2)C(=O)N([C@@H](C)CO)C[C@@H](C)[C@H](CN(C)Cc2ccncc2)OCCCC[C@H](C)O3)cc1	.	.	.	-0.5	.	.
NC(=O)c1cccn(Cc2ccc(C(F)(F)F)cc2)c1=O	52.2*	i	10.7	5.2	96.3*	71.5*
Cc1cccc(NC(=S)N(CCCN(C)C)Cc2cc3cc4c(cc3[nH]c2=O)OCO4)c1	27.4*	-0.4	16.4	.	7.6	-4.0
C/C(=N\O)c1ccc2c3ccccc3n(C)c2c1	43.8*	i	5.3	0.7	+	168.9*
O=c1cc(-c2ccc(O)c(O)c2)oc2cc(O)cc(O)c12	-3.6	-5.2	16.7	-2.3	.	.
CC(C)NC(=O)N1CC[C@@H]2[C@H]1c1cc(-c3ccccc3)ccc1N(C)[C@H]2CO	.	.	.	0.2	.	.
CN(C)S(=O)(=O)c1cccc(NC(=O)c2cc(-c3cccs3)nc3ccccc23)c1	27.8*	i	11.2	1.1	126.3*	102.7*
CCc1cc(=O)oc2cc(C)cc(OCC(=O)NCc3ccncc3)c12	49.2*	i	6.9	4.9	160.6*	137.2*
Cc1c2n(c3ccccc13)CC/C2=N\O	2.0	-0.4	0.7	2.3	.	.
COc1cccc(NC(=O)Nc2ccc3c(c2)C(=O)N(C)[C@H]2CC[C@H](CC(=O)O)O[C@H]2CO3)c1	.	.	.	2.0	.	.
Cc1nc2c(c(C)nn2-c2ccccc2)c(C)c1CCC(=O)NCCCOC(C)C	40.6*	i	3.0	-1.2	40.2*	36.1*
CCSc1nc2c(c(=O)n(C)c(=O)n2C)n1Cc1ccc(Cl)cc1	-3.0	-2.2	-2.5	1.3	.	.

Compound activity from PubChem BioAssay.
